Paper PMC8384837, “Expanding the binding specificity for RNA recognition by a PUF domain”
Residue numbers refer to the chain shown, from its start.

Assays:
Assay in all cases: yeast three-hybrid, YBZ-1, SC-Leu-His + 0.5 mM 3-AT, 4 days
Conditions in all cases: tags: N-Gal4 AD-HA kept; label: inside an RPR1-promoter hybrid RNA with tandem MS2 sites; ssRNA
PUM1 PUF domain R6-IYV = molecular target: T1, PUM1 PUF domain R6-IYV (Homo sapiens, UniProt Q14671 828-1176, N1043I;Q1047V)
T1 sequence: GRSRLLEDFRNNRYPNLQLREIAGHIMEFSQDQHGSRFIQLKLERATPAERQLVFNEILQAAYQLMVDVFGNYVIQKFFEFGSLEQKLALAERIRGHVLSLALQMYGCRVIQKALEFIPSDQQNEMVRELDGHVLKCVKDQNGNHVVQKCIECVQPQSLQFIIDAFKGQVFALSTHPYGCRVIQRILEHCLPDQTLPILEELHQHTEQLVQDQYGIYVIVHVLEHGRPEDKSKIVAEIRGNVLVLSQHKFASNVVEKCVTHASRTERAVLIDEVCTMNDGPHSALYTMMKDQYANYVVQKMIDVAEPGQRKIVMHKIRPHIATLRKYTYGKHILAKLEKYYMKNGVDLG
Method in brief: (§1)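 The interaction score is the log change in variant frequency from input to selection. Scores were computed in log2 with a pseudocount of 1 for absent variants, using Illumina sequencing of PCR-amplified repeat regions. The input came from four days on SC-Leu and the selection from four days on SC-Leu-His + 0.5 mM 3-AT. The cells were strain YBZ-1 (LexA–MS2 coat fusion, HIS3 reporter) co-expressing Pumilio-1 PUF domain libraries and matching RNA elements from a centromeric plasmid.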

PUM1 PUF domain R6-CFC = molecular target: T2, PUM1 PUF domain R6-CFC (Homo sapiens, UniProt Q14671 828-1176, N1043C;Y1044F;Q1047C)
T2 sequence: T1 sequence with I216C, Y217F, V220C
Method in brief: as §1

PUM1 PUF domain R5-KHG = PUM1 PUF domain R5-KHG (Homo sapiens, UniProt Q14671 828-1176, C1007K;R1008H;Q1011G)
Method in brief: as §1

PUM1 PUF domain R4-DHE = PUM1 PUF domain R4-DHE (Homo sapiens, UniProt Q14671 828-1176, N971D;Q975E)
Method in brief: as §1

PUM1 PUF domain R4-SWG = PUM1 PUF domain R4-SWG (Homo sapiens, UniProt Q14671 828-1176, N971S;H972W;Q975G)
Method in brief: as §1

PUM1 PUF domain R7-RCQ = PUM1 PUF domain R7-RCQ (Homo sapiens, UniProt Q14671 828-1176, S1079R;N1080C;E1083Q)
Method in brief: as §1

PUM1 PUF domain R5-QKC = PUM1 PUF domain R5-QKC (Homo sapiens, UniProt Q14671 828-1176, C1007Q;R1008K;Q1011C)
Method in brief: as §1

PUM1 PUF domain R2-EWT = PUM1 PUF domain R2-EWT (Homo sapiens, UniProt Q14671 828-1176, N899E;Y900W;Q903T)
Method in brief: as §1

## GGCUAGAACUAGUGGAUCCCCCGGCGCCCGGCGGCUCGAGCCCGGGUAAGUGUAAAUAGUCUGCAUGCCGCCGGGCGCCAUGCCUGCAGGUCGACUCUAGAAAACAUG
PUM1 PUF domain R6-IYV
  binding signal: 2.91 log2 enrichment (interaction score)
PUM1 PUF domain R6-CFC
  binding signal: 1.34 log2 enrichment (interaction score)
PUM1 PUF domain R5-KHG
  binding signal: 3.79 log2 enrichment (interaction score)

## GGCUAGAACUAGUGGAUCCCCCGGCGCCCGGCGGCUCGAGCCCGGGUAAGUGAAAAUAGUCUGCAUGCCGCCGGGCGCCAUGCCUGCAGGUCGACUCUAGAAAACAUG
PUM1 PUF domain R6-CFC
  binding signal: 4.06 log2 enrichment (interaction score)

## GGCUAGAACUAGUGGAUCCCCCGGCGCCCGGCGGCUCGAGCCCGGGUAAGUGUACAUAGUCUGCAUGCCGCCGGGCGCCAUGCCUGCAGGUCGACUCUAGAAAACAUG
PUM1 PUF domain R4-DHE
  binding signal: 2.01 log2 enrichment (interaction score)

## GGCUAGAACUAGUGGAUCCCCCGGCGCCCGGCGGCUCGAGCCCGGGUAAGUGUAUAUAGUCUGCAUGCCGCCGGGCGCCAUGCCUGCAGGUCGACUCUAGAAAACAUG
PUM1 PUF domain R4-DHE
  binding signal: 4.57 log2 enrichment (interaction score)
PUM1 PUF domain R4-SWG
  binding signal: 2.5 log2 enrichment (interaction score)

## GGCUAGAACUAGUGGAUCCCCCGGCGCCCGGCGGCUCGAGCCCGGGUAAGUCUAAAUAGUCUGCAUGCCGCCGGGCGCCAUGCCUGCAGGUCGACUCUAGAAAACAUG
PUM1 PUF domain R7-RCQ
  binding signal: 2.3 log2 enrichment (interaction score)

## GGCUAGAACUAGUGGAUCCCCCGGCGCCCGGCGGCUCGAGCCCGGGUAAGUGUUAAUAGUCUGCAUGCCGCCGGGCGCCAUGCCUGCAGGUCGACUCUAGAAAACAUG
PUM1 PUF domain R5-QKC
  binding signal: 3.74 log2 enrichment (interaction score)

## GGCUAGAACUAGUGGAUCCCCCGGCGCCCGGCGGCUCGAGCCCGGGUAAGUGUAAAAAGUCUGCAUGCCGCCGGGCGCCAUGCCUGCAGGUCGACUCUAGAAAACAUG
PUM1 PUF domain R2-EWT
  binding signal: 2.39 log2 enrichment (interaction score)
